Holding throughout (parameters): scale not given: direction of the effect not stated beside the values
Assay [1] concerns the target Protein translocase subunit SecA (Escherichia coli (strain K12)) (UniProt P10408). Nature of the assay: Assay to Identify E. coli SecA ATPase Inhibitors. It counts as functional. As to conditions: 30 µM.
Assay [2] deals with T1, Ubiquitin-activating enzyme e1, putative (Leishmania donovani (strain BPK282A1)) (UniProt E9BSI1).
T1 sequence (whole entry): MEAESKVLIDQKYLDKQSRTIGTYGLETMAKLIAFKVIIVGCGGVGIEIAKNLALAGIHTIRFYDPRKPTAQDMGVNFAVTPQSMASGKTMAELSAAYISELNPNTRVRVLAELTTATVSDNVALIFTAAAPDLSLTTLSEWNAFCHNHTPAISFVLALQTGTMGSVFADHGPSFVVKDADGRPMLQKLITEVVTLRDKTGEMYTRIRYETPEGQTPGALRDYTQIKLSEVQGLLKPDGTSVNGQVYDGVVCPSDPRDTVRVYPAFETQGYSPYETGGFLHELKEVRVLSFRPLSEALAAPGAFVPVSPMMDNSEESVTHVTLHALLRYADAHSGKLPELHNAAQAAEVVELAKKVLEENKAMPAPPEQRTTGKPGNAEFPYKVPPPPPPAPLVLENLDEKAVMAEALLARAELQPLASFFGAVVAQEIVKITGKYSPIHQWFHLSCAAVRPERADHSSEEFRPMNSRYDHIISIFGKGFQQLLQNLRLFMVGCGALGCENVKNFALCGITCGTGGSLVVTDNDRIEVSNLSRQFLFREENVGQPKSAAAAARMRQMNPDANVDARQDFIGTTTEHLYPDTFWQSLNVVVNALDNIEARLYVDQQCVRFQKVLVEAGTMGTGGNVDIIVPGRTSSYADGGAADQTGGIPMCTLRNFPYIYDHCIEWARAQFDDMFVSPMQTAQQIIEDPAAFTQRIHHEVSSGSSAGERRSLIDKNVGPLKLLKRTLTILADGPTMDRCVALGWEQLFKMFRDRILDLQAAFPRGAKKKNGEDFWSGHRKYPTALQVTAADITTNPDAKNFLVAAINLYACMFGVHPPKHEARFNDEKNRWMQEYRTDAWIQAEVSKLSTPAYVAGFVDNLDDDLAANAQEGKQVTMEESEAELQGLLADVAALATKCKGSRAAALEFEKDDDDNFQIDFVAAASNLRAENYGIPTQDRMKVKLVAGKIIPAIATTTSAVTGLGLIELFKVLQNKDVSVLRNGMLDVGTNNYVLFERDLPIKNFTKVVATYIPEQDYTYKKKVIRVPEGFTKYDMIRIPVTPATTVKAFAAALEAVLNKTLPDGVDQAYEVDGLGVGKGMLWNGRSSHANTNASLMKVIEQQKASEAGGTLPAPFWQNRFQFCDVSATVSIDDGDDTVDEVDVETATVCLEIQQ
Nature of the assay: Leishmania donovani Ubiquitin Activating Enzyme (LdE1). It is filed as functional. As to conditions: 30 µM.

Assay [3] has as its target T2, Aspartate--tRNA(Asp/Asn) ligase (Mycobacterium tuberculosis (strain ATCC 25618 / H37Rv)) (UniProt P9WFW3). Note: in the data most compounds retested in dose-response had high values.
T2 sequence (whole entry): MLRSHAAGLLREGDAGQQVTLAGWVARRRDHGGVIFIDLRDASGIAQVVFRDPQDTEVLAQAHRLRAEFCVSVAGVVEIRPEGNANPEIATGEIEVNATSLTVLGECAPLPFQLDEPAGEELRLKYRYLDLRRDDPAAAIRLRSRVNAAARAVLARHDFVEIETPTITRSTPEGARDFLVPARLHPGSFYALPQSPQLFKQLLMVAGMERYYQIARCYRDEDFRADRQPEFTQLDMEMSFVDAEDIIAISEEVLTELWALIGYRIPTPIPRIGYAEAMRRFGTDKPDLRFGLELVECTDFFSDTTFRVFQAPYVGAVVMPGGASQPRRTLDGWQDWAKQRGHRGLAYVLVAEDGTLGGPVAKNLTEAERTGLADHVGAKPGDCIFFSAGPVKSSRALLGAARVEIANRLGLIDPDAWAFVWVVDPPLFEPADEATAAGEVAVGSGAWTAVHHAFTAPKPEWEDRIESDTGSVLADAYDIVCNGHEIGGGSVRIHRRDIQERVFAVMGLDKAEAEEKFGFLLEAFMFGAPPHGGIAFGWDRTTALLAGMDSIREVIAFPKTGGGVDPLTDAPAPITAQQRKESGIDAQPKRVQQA
Nature of the assay: Assay for Asp RNA synthetase-1 from Mycobacterium tuberculosis. It is filed as functional. As to conditions: 30 µM.

Assay [4] addresses AMP-activated protein kinase, AMPK (Homo sapiens) (UniProt P54646+O43741+P54619+Q9UGJ0+Q9Y478+Q13131+Q9UGI9). Nature of the assay: AMP-dependent Kinase enzyme assay. An in vitro enzyme assay that detects ADP turnover that is directly proportional to AMPK activity. This uses naive AMPK that is activated during the assay with MK-8722. It is filed as functional. As to conditions: 30 µM.

The target in assay [5] is Sialic acid-binding Ig-like lectin 9 (Homo sapiens) (UniProt Q9Y336). Kind of assay: Hs-Siglec9 ALPHAscreen SOP 20170721. As to conditions: 10 µM. A general note: In Alpha technology, singlet oxygen from a donor bead excites a nearby acceptor bead.
The test system of a further assay is Trypanosoma cruzi. Kind of assay: Trypanosoma cruzi phosphomannomutase and mannose-1-phosphate guanylyltransferase assay. It is filed as functional. Conditions: 10 µM.
The target in assay [6] is T3, Arginase-2, mitochondrial (Homo sapiens) (UniProt P78540).
T3 sequence (whole entry): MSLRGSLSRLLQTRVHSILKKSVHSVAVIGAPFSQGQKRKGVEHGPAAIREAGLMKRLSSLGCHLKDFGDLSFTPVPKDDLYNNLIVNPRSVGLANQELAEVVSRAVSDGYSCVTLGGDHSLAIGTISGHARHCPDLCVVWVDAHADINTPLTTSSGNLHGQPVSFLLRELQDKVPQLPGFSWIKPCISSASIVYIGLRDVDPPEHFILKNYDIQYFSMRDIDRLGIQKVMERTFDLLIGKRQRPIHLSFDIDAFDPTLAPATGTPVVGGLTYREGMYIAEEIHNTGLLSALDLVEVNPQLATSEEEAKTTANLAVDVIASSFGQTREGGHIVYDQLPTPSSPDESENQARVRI
Kind of assay: in vitro enzyme assay to detect the production of urea directly proportional to the activity of Arginase II. Note: in the data most compounds retested in dose-response had high values. It is filed as functional. Conditions: 33.3 µM.

The target in assay [7] is T4, Proteasome subunit beta (Trypanosoma cruzi) (UniProt O96673).
T4 sequence (whole entry): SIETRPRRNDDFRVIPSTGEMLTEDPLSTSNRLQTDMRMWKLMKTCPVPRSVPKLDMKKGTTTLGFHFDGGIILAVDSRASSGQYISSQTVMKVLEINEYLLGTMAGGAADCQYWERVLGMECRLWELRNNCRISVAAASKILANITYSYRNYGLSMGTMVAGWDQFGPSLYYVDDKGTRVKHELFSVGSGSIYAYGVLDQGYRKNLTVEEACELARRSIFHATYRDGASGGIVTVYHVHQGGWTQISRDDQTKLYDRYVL
Kind of assay: Trypanosoma cruzi proteasome chymotrypsin-like activity (TcProtChymo) assay. Note: in the data most compounds retested in dose-response had high values. It is filed as functional. Conditions: 9.37 µM.

The next assay is filed under the species Homo sapiens. Kind of assay: To identify inhibition of the IFN signalling (Jak-Stat) pathway via expression of an eGFP reporter gene under the control of an IFN-stimulated response element (ISRE) containing MxA promoter. It counts as functional. Conditions: 30 µM. A general note: In a reporter assay the amount or activity of a reporter protein is the signal.

For assay [8], the target named is Shiga toxin 2 (Escherichia coli O157:H7) (UniProt P09385+P09386). Nature of the assay: E. coli 0.157:H7 Shiga Toxin SOP - stx2 screening assay. It is filed as functional. Conditions: 30 µM.
The target of assay [9] is T5, Tyrosyl-tRNA synthetase, putative (Trypanosoma cruzi (strain CL Brener)) (UniProt Q4DSP6).
T5 sequence (whole entry): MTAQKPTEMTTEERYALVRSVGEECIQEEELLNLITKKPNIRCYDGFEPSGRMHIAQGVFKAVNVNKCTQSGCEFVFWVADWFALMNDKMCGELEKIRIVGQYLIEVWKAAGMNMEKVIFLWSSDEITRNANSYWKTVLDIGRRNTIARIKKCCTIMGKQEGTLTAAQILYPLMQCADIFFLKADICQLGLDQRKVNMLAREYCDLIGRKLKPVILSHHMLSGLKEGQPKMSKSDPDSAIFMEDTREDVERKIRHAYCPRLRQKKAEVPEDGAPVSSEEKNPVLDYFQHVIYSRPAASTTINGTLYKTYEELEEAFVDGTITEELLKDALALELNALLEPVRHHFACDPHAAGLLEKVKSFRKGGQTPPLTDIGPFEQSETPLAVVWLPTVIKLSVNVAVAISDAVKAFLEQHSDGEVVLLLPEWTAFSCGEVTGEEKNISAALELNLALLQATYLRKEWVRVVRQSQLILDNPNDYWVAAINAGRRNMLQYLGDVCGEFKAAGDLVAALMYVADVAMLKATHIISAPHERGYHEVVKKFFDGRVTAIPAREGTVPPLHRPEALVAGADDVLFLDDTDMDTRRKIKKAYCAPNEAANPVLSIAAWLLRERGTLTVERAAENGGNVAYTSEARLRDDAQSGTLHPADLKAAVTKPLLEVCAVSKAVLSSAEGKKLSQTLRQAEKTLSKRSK
Kind of assay: Trypanosoma cruzi tyrosyl tRNA synthetase (TcYRS) _High Tyrosine SOP. Note: in the data most compounds retested in dose-response had high values. It counts as functional. Conditions: 30 µM.

In assay [10] the target is T5, Tyrosyl-tRNA synthetase, putative (Trypanosoma cruzi (strain CL Brener)). Nature of the assay: Trypanosoma cruzi tyrosyl tRNA synthetase (TcYRS) SOP. It counts as functional. As to conditions: 30 µM.
For assay [11], the target named is Chromo domain-containing protein 1 (Saccharomyces cerevisiae (strain ATCC 204508 / S288c) (Baker's yeast)) (UniProt P32657). Kind of assay: ScCHD-1 Enzyme Inhibition Assay. Note: in the data most compounds retested in dose-response had high values. It counts as functional. As to conditions: 30 µM.

For some of these results: Measured potencies and affinities stand elsewhere.

Protein translocase subunit SecA (Escherichia coli (strain K12)), sequence (P10408 whole entry): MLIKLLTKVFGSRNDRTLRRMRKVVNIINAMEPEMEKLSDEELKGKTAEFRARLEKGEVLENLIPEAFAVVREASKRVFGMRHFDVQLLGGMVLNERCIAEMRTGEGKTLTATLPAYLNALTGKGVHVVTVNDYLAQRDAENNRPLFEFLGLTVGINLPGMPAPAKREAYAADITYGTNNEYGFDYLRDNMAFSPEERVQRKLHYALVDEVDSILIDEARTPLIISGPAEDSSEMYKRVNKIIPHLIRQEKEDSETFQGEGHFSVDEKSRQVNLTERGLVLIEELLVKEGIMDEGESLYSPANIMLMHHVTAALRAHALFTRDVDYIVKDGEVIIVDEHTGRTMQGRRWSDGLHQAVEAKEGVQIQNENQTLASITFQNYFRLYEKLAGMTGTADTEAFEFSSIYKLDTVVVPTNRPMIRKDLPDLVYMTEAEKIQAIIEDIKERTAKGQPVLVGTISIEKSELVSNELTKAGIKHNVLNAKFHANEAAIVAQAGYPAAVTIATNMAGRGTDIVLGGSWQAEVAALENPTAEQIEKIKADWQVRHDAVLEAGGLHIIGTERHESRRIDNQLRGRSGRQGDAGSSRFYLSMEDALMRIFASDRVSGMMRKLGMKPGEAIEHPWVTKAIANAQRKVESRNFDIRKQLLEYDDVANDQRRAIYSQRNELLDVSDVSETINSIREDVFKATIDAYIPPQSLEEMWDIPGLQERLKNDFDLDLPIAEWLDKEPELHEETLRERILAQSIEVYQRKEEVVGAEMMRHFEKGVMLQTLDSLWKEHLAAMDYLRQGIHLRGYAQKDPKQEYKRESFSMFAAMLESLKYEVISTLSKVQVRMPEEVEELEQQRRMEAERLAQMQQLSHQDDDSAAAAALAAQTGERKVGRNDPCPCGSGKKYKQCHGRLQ
Chromo domain-containing protein 1 (Saccharomyces cerevisiae (strain ATCC 204508 / S288c) (Baker's yeast)), sequence (P32657 whole entry, the tested form may be a part): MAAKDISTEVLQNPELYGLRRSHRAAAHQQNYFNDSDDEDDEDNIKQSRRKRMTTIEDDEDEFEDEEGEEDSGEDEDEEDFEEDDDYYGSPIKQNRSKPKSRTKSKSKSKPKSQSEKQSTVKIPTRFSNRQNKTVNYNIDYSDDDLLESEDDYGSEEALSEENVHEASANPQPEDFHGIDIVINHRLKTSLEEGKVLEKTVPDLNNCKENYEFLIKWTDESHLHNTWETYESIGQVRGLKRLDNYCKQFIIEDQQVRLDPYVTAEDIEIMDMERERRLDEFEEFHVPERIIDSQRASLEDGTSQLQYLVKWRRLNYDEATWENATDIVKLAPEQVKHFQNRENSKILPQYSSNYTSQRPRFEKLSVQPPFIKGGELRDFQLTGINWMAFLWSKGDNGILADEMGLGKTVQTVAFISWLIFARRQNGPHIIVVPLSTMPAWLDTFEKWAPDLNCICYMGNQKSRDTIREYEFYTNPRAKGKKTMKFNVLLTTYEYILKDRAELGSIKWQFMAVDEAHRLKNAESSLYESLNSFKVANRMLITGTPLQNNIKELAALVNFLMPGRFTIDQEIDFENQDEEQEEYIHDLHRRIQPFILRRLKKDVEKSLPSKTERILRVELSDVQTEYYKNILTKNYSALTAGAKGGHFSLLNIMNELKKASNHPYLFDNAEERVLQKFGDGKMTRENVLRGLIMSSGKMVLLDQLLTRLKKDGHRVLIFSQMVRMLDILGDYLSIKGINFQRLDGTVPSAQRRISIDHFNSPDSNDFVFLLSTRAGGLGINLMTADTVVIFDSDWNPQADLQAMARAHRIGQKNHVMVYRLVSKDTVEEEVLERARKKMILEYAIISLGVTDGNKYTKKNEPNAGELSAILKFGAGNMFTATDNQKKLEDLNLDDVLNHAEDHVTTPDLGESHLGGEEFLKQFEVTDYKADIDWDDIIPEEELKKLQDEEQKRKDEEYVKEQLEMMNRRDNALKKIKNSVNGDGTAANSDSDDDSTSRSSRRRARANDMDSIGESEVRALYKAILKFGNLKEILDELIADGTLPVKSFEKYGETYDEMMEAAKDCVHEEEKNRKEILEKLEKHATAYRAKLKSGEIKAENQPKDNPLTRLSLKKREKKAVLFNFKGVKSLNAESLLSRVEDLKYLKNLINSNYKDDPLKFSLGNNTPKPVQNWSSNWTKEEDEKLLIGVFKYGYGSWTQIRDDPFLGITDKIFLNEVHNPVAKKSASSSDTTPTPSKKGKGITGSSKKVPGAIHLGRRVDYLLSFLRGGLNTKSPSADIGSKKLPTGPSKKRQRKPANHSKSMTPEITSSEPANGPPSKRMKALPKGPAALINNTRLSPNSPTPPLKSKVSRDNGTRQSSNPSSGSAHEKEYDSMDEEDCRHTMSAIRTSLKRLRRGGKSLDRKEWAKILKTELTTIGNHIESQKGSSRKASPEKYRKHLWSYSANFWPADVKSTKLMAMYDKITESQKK
Sialic acid-binding Ig-like lectin 9 (Homo sapiens), sequence (Q9Y336 whole entry): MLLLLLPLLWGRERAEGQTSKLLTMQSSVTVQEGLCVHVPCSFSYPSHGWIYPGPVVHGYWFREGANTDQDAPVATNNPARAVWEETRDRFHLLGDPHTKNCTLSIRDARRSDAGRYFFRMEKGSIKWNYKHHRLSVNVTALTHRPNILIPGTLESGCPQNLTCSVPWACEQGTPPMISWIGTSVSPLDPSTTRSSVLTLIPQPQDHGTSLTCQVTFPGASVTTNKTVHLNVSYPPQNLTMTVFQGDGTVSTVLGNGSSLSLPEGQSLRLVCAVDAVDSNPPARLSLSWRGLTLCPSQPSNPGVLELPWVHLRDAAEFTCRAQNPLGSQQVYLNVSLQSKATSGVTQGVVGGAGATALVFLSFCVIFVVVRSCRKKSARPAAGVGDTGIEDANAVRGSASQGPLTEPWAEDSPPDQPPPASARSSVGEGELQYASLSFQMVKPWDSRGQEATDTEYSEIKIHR

Consider `NC(=O)N1C[C@H]2CN(Cc3nccs3)C[C@H]2C1`, for which the Percent Effect in assay [1] was 0.982%; in assay [2] it was 10.8%; in assay [3] it was 2.58%; in assay [4], 9.05%; in assay [5] it was -13%; with Trypanosoma cruzi, -3.62%. For the same compound, the Percent Effect in assay [6] was 1.59%; in assay [7], 16.6%; in the assay filed under Homo sapiens, 5.62%; in assay [8], -3.75%; in [9], 3.24%; in assay [10], 12.8%. The Percent Effect in [11] is -3.89%.
With `Cc1nnc(N2CCCC3(CN(Cc4ccncc4)CCO3)C2)o1` (stereo unspecified), the Percent Effect in assay [1] is 3.96%; in assay [2] it was 5.48%; in [3], -2.96%; in [4] it was 0.217%; in [5] it was 8.21%; in the assay on Trypanosoma cruzi, -4.76%. Moreover, the Percent Effect in [6] was -2%; in assay [7], 20.3%; in the assay listed under Homo sapiens, 6.92%; in assay [8], -16.9%; in assay [9] it was 4.17%; in [10] it was 16.1%. The Percent Effect in [11] was 0.771%.
For `Cn1cc(CN2CC[C@H]3CO[C@H](CNc4ncccn4)[C@H]3C2)cn1`, the Percent Effect in assay [1] was -1.24%; in [2] it was 13.3%; in [3] it was -0.0582%; in assay [4], 1.6%; in assay [5], -7.11%; in the assay with Trypanosoma cruzi, 5.02%. Further, the Percent Effect in assay [6] is -57.2%; in assay [7], 9.4%; in the assay filed under Homo sapiens it was 3.12%; in [8], -32.2%; in [9], 7.29%; in assay [10], 22.5%. For the same compound, in assay [11], the Percent Effect was -6.99%.
As for `COc1cc(CNCC(O)c2ccc(C)cc2)cc2c1OCCO2` (stereo unspecified), the Percent Effect was -5.58% in [1]; 24.3% in [2]; -2.36% in assay [3]; 11% in [4]; 14.6% in assay [5]; 2.32% with Trypanosoma cruzi. Moreover, the Percent Effect in assay [6] was -3.88%; in [7], 16.3%; in the assay listed under Homo sapiens it was 8.18%; in assay [8] it was -34.2%; in [9], 6.93%; in assay [10], 18.3%. For the same compound, the Percent Effect in [11] was -6.66%.
As to `c1cncc(COC[C@H]2CC[C@H]3[C@H](CCN3Cc3cccs3)O2)c1`, the Percent Effect in assay [1] was -1.85%; in assay [2], 13.3%; in assay [3], 6.9%; in assay [4], 3.86%; in [5], 2.88%; with Trypanosoma cruzi, -0.197%. The Percent Effect in assay [6] was 3.5%; in assay [7] it was 22.8%; in the assay filed under Homo sapiens, 3.65%; in assay [8], -13.6%; in assay [9], 7.45%; in assay [10] it was 14.1%. For the same compound, in assay [11], the Percent Effect was -5.4%.
For the compound `O=C(Cc1csc(-c2ccco2)n1)N1CCN(CCO)CC1`, the Percent Effect in [1] is 0.294%; in assay [2], 1.27%; in assay [3], -0.16%; in assay [4] it was 8.43%; in assay [5], 2.75%; in the assay with Trypanosoma cruzi it was 0.308%. Besides, the Percent Effect is 8.39% in assay [6]; 5.49% in assay [7]; 11.1% in the assay listed under Homo sapiens; -23.6% in assay [8]; 3.12% in [9]; 5.06% in assay [10]. Besides, the Percent Effect in assay [11] was -4.16%.
With `Cc1ccc(N2CCO[C@H]3CN(CC4CC4)C[C@H]32)nn1`, the Percent Effect in assay [1] is -4.5%; in assay [2], 2.7%; in assay [3], -6.1%; in [4] it was 0.95%; in assay [5], -5.02%; with Trypanosoma cruzi, 7.14%. The Percent Effect in assay [6] is -0.319%; in [7], 19.6%; in the assay listed under Homo sapiens it was -33.8%; in assay [8], 1.42%; in assay [9], 1.08%; in assay [10], 7.69%. The Percent Effect in [11] amounted to 5.67%.
